Read-out in assay [1]: Vascular endothelial growth factor receptor 2 (Homo sapiens) (UniProt P35968)
As to the kind of experiment: BSK_4H_VEGFRII: BioMAP Diversity Plus: 4H Assay for Vascular endothelial growth factor receptor 2 (VEGFR2) Biomarker Activity (AID 2283031). To be noted: primary human endothelial cells (HUVEC); actives raise or lower the signal. The method, boiled down: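 In this multiplexed HUVEC system, biomarker ELISA was performed after 24 h chemical exposure. Parallel SRB staining (TCA fixation, 560 nm) tracked cytotoxicity; DMSO served as baseline.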

Read-out in assay [2]: Human Leukocyte Antigen - DR isotype (HLADR), HLA-DRA (gene 3122)
Description: BSK_BE3C_HLADR: BioMAP Diversity Plus: BE3C Assay for Human Leukocyte Antigen - DR isotype (HLADR) Biomarker Activity (AID 2283032). To be noted: primary human bronchial epithelial cells; actives raise or lower the signal. The essentials: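 Chemicals are dosed onto BE3C bronchial epithelial cultures of human origin and left 24 h. HLA-DR is then measured by ELISA, and the endpoint is fitted in both directions using DMSO as the activity baseline.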

Read-out in assay [3]: Vascular cell adhesion molecule 1 (VCAM1), VCAM1 (gene 7412)
As to the kind of experiment: BSK_4H_VCAM1: BioMAP Diversity Plus: 4H Assay for Vascular cell adhesion molecule 1 (VCAM1) Biomarker Activity (AID 2283033).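 Note: cell-surface VCAM-1 protein measured by ELISA.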 The note with it: primary human endothelial cells (HUVEC); actives raise or lower the signal. The method, boiled down: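 Chemicals are added to primary human umbilical vein endothelial cells. After 24 h, VCAM-1 levels are measured by ELISA. Values come from bidirectional fitting referenced to DMSO.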

Read-out in assay [4]: Interferon-gamma inducible Protein 10 (IP10), CXCL10 (gene 3627)
As to the kind of experiment: BSK_BE3C_IP10: BioMAP Diversity Plus: BE3C Assay for Interferon-gamma inducible Protein 10 (IP10) Biomarker Activity (AID 2283034). To be noted: primary human bronchial epithelial cells; actives raise or lower the signal. The method, boiled down:
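IP-10 quantified by ELISA serves as the endpoint. Cells: primary human bronchial epithelium, read 24 h after compound addition. Activity is derived by bidirectional fitting with DMSO as negative control.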

Read-out in assay [5]: Monokine induced gamma interferon (MIG), CXCL9 (gene 4283)
As to the kind of experiment: BSK_BE3C_MIG: BioMAP Diversity Plus: BE3C Assay for Monokine induced gamma interferon (MIG) Biomarker Activity (AID 2283035).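 Note: MIG protein measured by ELISA in BE3C cultures after 24 h of dosing.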 To be noted: primary human bronchial epithelial cells; actives raise or lower the signal. The method, boiled down:
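ELISA quantified MIG after 24 h exposure of primary bronchial epithelial cultures, analysed in both directions relative to DMSO. Cytotoxicity tracked in parallel cultures by sulforhodamine B staining.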

Read-out in assay [6]: Transforming growth factor beta 1 (TGFb1), TGFB1 (gene 7040)
Description: BSK_BE3C_TGFb1: BioMAP Diversity Plus: BE3C Assay for Transforming growth factor beta 1 (TGFb1) Biomarker Activity (AID 2283036;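 note: TGF-b1 protein level measured by ELISA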). To be noted: primary human bronchial epithelial cells; actives raise or lower the signal. The essentials: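 Bronchial epithelial primary cells are treated with test chemical, then TGF-b1 is quantified by ELISA after 24 hours. Values derive from bidirectional fitting against DMSO, with cytotoxicity checked by SRB staining in parallel cultures.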

Read-out in assay [7]: Plasminogen activator inhibitor-1 (PAI1), SERPINE1 (gene 5054)
As to the kind of experiment: BSK_BE3C_PAI1: BioMAP Diversity Plus: BE3C Assay for Plasminogen activator inhibitor-1 (PAI1) Biomarker Activity (AID 2283037). To be noted: primary human bronchial epithelial cells; actives raise or lower the signal. The essentials:
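Values derive from bidirectional fitting against DMSO baseline of PAI-1 levels, measured by ELISA in human bronchial epithelial cells 24 h after compound addition.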

Read-out in assay [8]: urokinase plasminogen activator (uPA), PLAU (gene 5328)
As to the kind of experiment: BSK_BE3C_uPA: BioMAP Diversity Plus: BE3C Assay for urokinase plasminogen activator (uPA) Biomarker Activity (AID 2283038).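 Note: uPA protein level quantified by ELISA in cell cultures; uPA read one day after compound addition.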 To be noted: primary human bronchial epithelial cells; actives raise or lower the signal. The essentials: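 Using confluent primary human lung bronchial epithelial cultures, we dosed chemicals, waited 24 h, then ran a uPA ELISA, fitting bidirectionally against DMSO.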

Read-out in assay [9]: Urokinase-type plasminogen activator receptor (uPAR), PLAUR (gene 5329)
Description: BSK_BE3C_uPAR: BioMAP Diversity Plus: BE3C Assay for Urokinase-type plasminogen activator receptor (uPAR) Biomarker Activity (AID 2283039).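 Note: uPAR protein level measured by ELISA on the cells; cells exposed to compound for one day before measurement.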 The note with it: primary human bronchial epithelial cells; actives raise or lower the signal. The essentials:
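Steps: dose human primary bronchial epithelial cells, incubate 24 h, measure uPAR by ELISA, then fit gain- or loss-of-signal response bidirectionally relative to DMSO.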

Read-out in assay [10]: Interleukin-6 (IL6), IL6 (gene 3569)
As to the kind of experiment: BSK_CASM3C_IL6: BioMAP Diversity Plus: CASM3C Assay for Interleukin-6 (IL6) Biomarker Activity for (AID 2283040). To be noted: primary human coronary artery smooth muscle cells; actives raise or lower the signal.

Read-out in assay [11]: Tissue plasminogen activator (tPA), PLAT (gene 5327)
Description: BSK_BE3C_tPA: BioMAP Diversity Plus: BE3C Assay for Tissue plasminogen activator (tPA) Biomarker Activity (AID 2283041).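 Note: tPA level quantified by ELISA one day after compound addition.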 The note with it: primary human bronchial epithelial cells; actives raise or lower the signal. The essentials:
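Gain- or loss-of-signal in tPA, measured by ELISA, derived by bidirectional fitting against DMSO. Cells: human primary bronchial epithelial; read at 24 h after chemical dosing.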

Read-out in assay [12]: Interleukin-8 (IL8), CXCL8 (gene 3576)
As to the kind of experiment: BSK_CASM3C_IL8: BioMAP Diversity Plus: CASM3C Assay for Interleukin-8 (IL8) Biomarker Activity (AID 2283042).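 Note: IL-8 protein level quantified by ELISA.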 The note with it: primary human coronary artery smooth muscle cells; actives raise or lower the signal.

Read-out in assay [13]: Human Leukocyte Antigen - DR isotype (HLADR), HLA-DRA (gene 3122)
Description: BSK_CASM3C_HLADR: BioMAP Diversity Plus: CASM3C Assay for Human Leukocyte Antigen - DR isotype (HLADR) Biomarker Activity (AID 2283043).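 Note: cell-surface HLA-DR protein level quantified by ELISA.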 To be noted: primary human coronary artery smooth muscle cells; actives raise or lower the signal.

Read-out in assay [14]: Macrophage colony-stimulating factor (MCSF), CSF1 (gene 1435)
As to the kind of experiment: BSK_CASM3C_MCSF: BioMAP Diversity Plus: CASM3C Assay for Macrophage colony-stimulating factor (MCSF) Biomarker Activity (AID 2283044).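 Note: M-CSF protein amount quantified by ELISA after 24 h exposure.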 To be noted: primary human coronary artery smooth muscle cells; actives raise or lower the signal.

Read-out in assay [15]: Low-density lipoprotein receptor (LDLR), LDLR (gene 3949)
As to the kind of experiment: BSK_CASM3C_LDLR: BioMAP Diversity Plus: CASM3C Assay for Low-density lipoprotein receptor (LDLR) Biomarker Activity (AID 2283045).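 Note: LDLR protein level on the cell surface quantified by ELISA.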 The note with it: primary human coronary artery smooth muscle cells; actives raise or lower the signal.

Read-out in assay [16]: Monocyte Chemoattractant Protein-1 (MCP1), CCL2 (gene 6347)
Description: BSK_CASM3C_MCP1: BioMAP Diversity Plus: CASM3C Assay for Monocyte Chemoattractant Protein-1 (MCP1) Biomarker Activity (AID 2283046).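 Note: MCP-1 level quantified by ELISA 24 h after dosing.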 The note with it: primary human coronary artery smooth muscle cells; actives raise or lower the signal.

The nature of assay [17]: BSK_CASM3C_Proliferation: Cell Proliferation Assessment in the BioMAP Diversity Plus: CASM3C Assay (AID 2283047).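 Note: sulforhodamine B total protein stain as relative cell number at 560 nm; sub-confluent cells exposed 48 h before staining; fitted both ways against DMSO so gain or loss of cell number.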 To be noted: primary human coronary artery smooth muscle cells.
Read-out in assay [18]: Monokine induced gamma interferon (MIG), CXCL9 (gene 4283)
As to the kind of experiment: BSK_CASM3C_MIG: BioMAP Diversity Plus: CASM3C Assay for Monokine induced gamma interferon (MIG) Biomarker Activity (AID 2283048).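 Note: MIG protein level measured by ELISA.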 To be noted: primary human coronary artery smooth muscle cells; actives raise or lower the signal.

Read-out in assay [19]: serum amyloid A (SAA), SAA1 (gene 6288)
Description: BSK_CASM3C_SAA: BioMAP Diversity Plus: CASM3C Assay for serum amyloid A (SAA) Biomarker Activity (AID 2283049).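 Note: SAA protein level quantified by ELISA.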 The note with it: primary human coronary artery smooth muscle cells; actives raise or lower the signal.

A short description of assay [20]: BSK_CASM3C_SRB: Viability Assessment in the BioMAP Diversity Plus: CASM3C Assay (AID 2283050).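 Note: total protein by SRB staining as cytotoxicity measure in parallel cultures.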 The note with it: primary human coronary artery smooth muscle cells.

The source holds several records for some structures; these can differ, active in one and inactive in another. The source made the active and inactive calls. Rule for the calls: active = hit-call score of the fitted dose curve at least 0.9, where 1 is the maximum; inactive = score below 0.9.

As to `O=C(O)C(F)(F)C(F)(F)C(F)(F)C(F)(F)C(F)(F)F`, the outcome in assay [1], in [2], in [3], in [4], in assay [5] and in [6] was inactive. The outcome in assay [7], in [8], in [9], in assay [10], in [11] and in [12] was inactive. The outcome in assay [13], in assay [14], in assay [15], in assay [16], in [17] and in assay [18] was inactive. Further, the outcome in assay [19] and in assay [20] was inactive.
For orientation: AC50 means the concentration giving half of the maximal activity seen. For the compound `O=S(=O)(O)C(F)(F)C(F)(F)C(F)(F)C(F)(F)F`, the outcome in assay [1], in [2], in [3], in [4], in assay [5] and in assay [6] was inactive. In addition, the result in assay [7], in assay [8], in [9], in [10], in assay [11] and in assay [12] was inactive. The outcome in assay [13], in [14], in [15], in [16], in [17] and in [18] was inactive. Also, the result in assay [19] and in assay [20] was inactive. Further, the AC50 in assay [19] was 558 nM (active).
Turning to `O=C(NC(=O)c1cc(F)c(F)cc1Cl)Nc1cc(F)ccc1N1CCC(C(=O)O)CC1`, the result in assay [1], in assay [2], in assay [3], in assay [4], in [5] and in assay [6] was inactive. Further, the outcome in assay [7], in [8], in assay [9], in assay [10], in assay [11] and in assay [12] was inactive. Further, the outcome in assay [13], in [14], in assay [15], in assay [16], in assay [17] and in assay [18] was inactive. Also, the result in [19] and in assay [20] was inactive.
Turning to `Cc1cc(O)ccc1Cl`, the outcome in assay [1], in assay [2], in assay [3], in assay [4], in assay [5] and in [6] was inactive. Besides, the outcome in [7], in assay [8], in [9], in assay [10], in assay [11] and in [12] was inactive. The outcome in [13], in [14], in assay [15], in assay [16], in [17] and in assay [18] was inactive. Also, the result in [19] and in assay [20] was inactive.
On to `C[C@]12CCC(=O)C=C1CC[C@@H]1[C@@H]2CC[C@]2(C)C(=O)CC[C@@H]12`, for which the outcome in assay [1], in assay [2], in [3], in assay [4], in assay [5] and in assay [6] was inactive. Also, the result in assay [7], in assay [8], in [9], in [10], in assay [11] and in [12] was inactive. The outcome in assay [13], in assay [14], in [16], in assay [17], in assay [18] and in assay [19] was inactive. In addition, in assay [20], the outcome was inactive. In assay [15], the AC50 is 4900 nM (active).
In the case of `CCC(C)(CC)c1cc(NC(=O)c2c(OC)cccc2OC)on1`, the result in [1], in [2], in assay [3], in assay [4], in assay [5] and in assay [6] was inactive. The outcome in assay [7], in [8], in [9], in [10], in assay [11] and in assay [12] was inactive. The outcome in assay [13], in assay [14], in assay [15], in assay [16], in assay [17] and in assay [18] was inactive. Further, the result in assay [19] and in assay [20] was inactive.

The values are drawn from PubChem BioAssay (EPA / NIEHS).
